# ATXN2 expr inh – reduces ATXN2 reporter expression in HEK-293 cells; hit rate 0.72% among 360,000; AID 1745845; HEK-293 ATXN2-luciferase reporter, luminescence, 24 h; Potency, µM (highest dose often 57 µM), hits mostly inhibitors; further: nearly all actives have a fitted effect of over 55% in size
#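 qHTS (up to 57 uM final) was run with 24 h compound exposure of reporter cells at 37 °C. Each well was multiplexed: SteadyGlo luminescence measured ATXN2-luciferase expression after a fluorogenic Gly-Phe-AFC viability readout (25 uM final).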
# ATXN viability – viability counter-screen for ATXN expression inhibitors. S2 cells (HEK-293 line with an ATXN2-luciferase reporter) viability, CellTiter-Fluor protease fluorescence, 24 h. Potency, µM (doses to about 56.7 µM), hits mostly cytotoxic. hit rate 0.49% among 400,000; further: nearly all actives have a fitted effect of over 40% in size
# TGFb SMAD3 inh – blocks TGF-b signaling. HepG2 CAGA-GFP TGF-b/SMAD3 reporter, GFP fluorescence, 18 h; TGF-beta stimulated, 500 pg/mL final. Potency, µM (highest dose often 46.1 µM), actives largely listed as inhibitors. hit rate 1.2% among 410,000; further: nearly all actives have a fitted effect of over 65% in size
#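 Inhibition was scored as loss of TGF-beta-induced (500 pg/mL final, 18 hours, 37 degrees C) GFP in HEPG2 cells carrying a CAGA-GFP reporter, in DMEM with 1% FBS. Well GFP was summed per cell; Activity was normalised to unstimulated and stimulated DMSO wells, then concentration-response fitting.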
# DT40 TDP1 CPT – DT40-hTDP1 cell growth loss with CPT | hit rate 12% among 420,000 | chicken DT40 Tdp1-/-;hTDP1 cells + 20 nM CPT, ATP luminescence, 48 h | Potency, µM (titrated, usually from 46.2 µM), usual class: inhibitors; further: nearly all actives have a fitted effect of over 55% in size
#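 Chicken DT40 Tdp1-/- cells complemented with human TDP1, 400 cells/well, exposed to compounds plus 20 nM camptothecin for at least 48 h at 37 C; viability read as ATP content by CellTiter-Glo luminescence.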
# TDP1 cell noCPT – qHTS for Inhibitors of human tyrosyl-DNA phosphodiesterase 1 (TDP1): qHTS in cells in absence of CPT. hit rate 15% among 420,000. DT40 Tdp1-/- hTDP1 cells, no CPT, ATP luminescence, 48 h. Potency, µM (highest dose often 46.2 µM), most hits filed as inhibitors; further: nearly all actives have a fitted effect of over 55% in size
#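 Compound effects on proliferation are scored in DT40 Tdp1-/-;hTDP1 cells in the absence of CPT. ATP levels (CellTiter-Glo luminescence) are recorded after a ≥48 hr, 37 °C incubation.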
# HepG2 viability – counter-screen for TGF-b inhibitors: cytotoxicity in HepG2 cells. HepG2 CAGA-GFP viability, ATP luminescence, 18 h. Potency, µM (top dose mostly 46.1 µM), most hits filed as cytotoxic. hit rate 0.76% among 410,000. AID 588856
#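 CellTiter-Glo luminescence gave cytotoxicity after 18 hours at 37 degrees C. The cells were HepG2 CAGA-GFP in 1% FBS DMEM, stimulated with 500 pg/mL TGF-beta after compound addition. %Activity was normalised to no-cell wells (complete cell-killing) and DMSO (no toxicity), and curves were fitted and classified.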
# Numbers stand for hits; 0 = inactive; ? = inconclusive; - = no result shown; [ ] = another dose, or the depositor's remark. Compounds with a hit are over-represented: about 17% of the library has one in this group of screens. The call rests on the fitted dose curve; in most records, active means well fitted curve in the direction sought with a large enough effect; inconclusive means small, poorly fitted or top-dose-only effect, or another doubt; inactive means no such curve, though single readings can be large; an effect the other way counts as inactive or inconclusive.
SMILES,ATXN2 expr inh,ATXN viability,TGFb SMAD3 inh,DT40 TDP1 CPT,TDP1 cell noCPT,HepG2 viability
CCc1nn(CC(=O)N(CC)Cc2ccccc2)c(=O)c2cc3occc3n12,0,0,?,23µM,16µM,0
COc1cc(/C=N/Nc2nc3ccccc3s2)ccc1OC(=O)c1ccccc1F,0,0,0,6.5µM,4.6µM,0
Cc1csc(NC(=O)CSc2nc3[nH]ncc3c(=O)[nH]2)n1,-,0,0,?,29µM,0
COc1ncccc1C(=O)NC1CCCc2c1cnn2-c1cc(C)cc(C)c1 (stereo not given),0,0,0,?,0,0
Cc1ncc(CN=Cc2ccc(Cl)cc2)c(N)n1,-,?,0,0,0,0
COc1ccc(C(=O)N2N=C(c3cccs3)CC2c2ccccc2O)cc1 (stereo not given),0,?,?,0,13µM,11.2µM
CN(C)c1ccc(Cc2cc3c(O)ccc(O)c3cc(Cc3ccc(N(C)C)cc3)c2=O)cc1,?,0,?,3.7µM,4.1µM,0
COc1cc(/C=C/C(=O)Nc2ccc(C(C)=O)cc2)cc(OC)c1OC,0,0,0,?,21µM,0
Cc1ccc(N(C)S(=O)(=O)c2ccc(-c3cnc(C4CC4)o3)cc2)cc1,0,?,6.3µM,0.029µM,0.018µM,0
COc1ccc(CCNC(=O)CSC2=Nc3ccccc3C3=NC(CCC(=O)NCc4ccccc4)C(=O)N23)cc1OC (stereo not given),0,?,0,0,0,0
O=C(c1ccco1)N1CCC2(CC1)CN(c1cccc(-c3ccccc3)c1)C2,-,-,-,23.1µM,13µM,-
CCSc1ncc(Cl)c(C(=O)N(Cc2ccccc2Cl)C2CCS(=O)(=O)C2)n1 (stereo not given),0,0,0,18.4µM,14.6µM,0
Cc1cc(NC(=O)COC(=O)CCS(=O)(=O)c2cc(Cl)ccc2Cl)no1,0,0,0,?,?,0
NC(c1csc(Nc2ncccn2)n1)c1ccccc1Cl (stereo not given),?,0,?,21µM,21µM,0
Cc1ccc(NC(=O)c2ccc(Cn3cc(Br)cn3)o2)cc1,0,0,0,?,20.6µM,0
C[C@]12c3[nH]c4ccc(Cl)cc4c3CCN1C(=O)[C@@H](CC(=O)NCCc1ccccn1)C[C@@H]2C(=O)N1CCCCC1,0,0,?,?,26µM,0
O=C1/C(=C/c2cccs2)COc2ccccc21,0,0,?,?,?,0
COc1cc2c(NC3CCN(C)CC3)nc(N3CCCN(C)CC3)nc2cc1OCCOCCN1CCCC1,-,-,0,0,0,0
CCN(CC)C(=O)CSc1nc2ccccc2c(=O)n1CCC(=O)N1CCN(c2ccccc2)CC1,0,-,?,16µM,?,0
Cc1ccc(-n2c(SCC(=O)NCc3ccc(F)cc3)nc3c([nH]c4ccccc43)c2=O)cc1,0,0,0,18µM,23µM,0
O=C(Cc1ccc(Cl)cc1)NCCc1csc2nc(-c3ccccc3F)nn12,0,?,0,0,0,0
CC(SC1=NS(=O)(=O)c2ccccc21)C(=O)O (stereo not given),-,-,0,?,?,0
CNC[C@H](CC1CCCCC1)NC[C@H](CO)NCCc1cccc(C(F)(F)F)c1,28µM,22µM,?,7.3µM,5.8µM,0
Cc1csc(NCC(=O)c2c(C)[nH]c3ccccc23)n1,-,-,0,0,0,0
CSc1ccc(C(=O)C2CCCN(C(=O)CCc3cnn(C)c3)C2)cc1 (stereo not given),0,0,0,?,?,0
SMILES,ATXN2 expr inh,ATXN viability,TGFb SMAD3 inh,DT40 TDP1 CPT,TDP1 cell noCPT,HepG2 viability
O=C(CSc1nc2c(oc3ccccc32)c(=O)n1Cc1ccco1)Nc1cccc(Cl)c1,0,0,0,?,21µM,0
COc1cc(SC)ccc1C(=O)Nc1cc(C)c(OCC(=O)N2CCOCC2)c(C)c1,0,0,0,?,23.1µM,0
C=CCn1c(=O)c(C(C)=O)cn(N(C)c2ncc(C(F)(F)F)cc2Cl)c1=O,0,0,0,0,0,0
CCOc1ccccc1C(=O)Nc1ccc2nc(N(CC)CC)cc(C)c2c1,0,?,0,21µM,21µM,0
COc1ccc(C(=O)C2CCCN(Cc3c[nH]c4ccccc34)C2)c(OC)c1 (stereo not given),0,0,?,7.3µM,9.2µM,0
CC(C)CN1CCC(C(=O)NC(c2ccc(F)cc2)c2ccc3ccccc3n2)CC1 (stereo not given),0,?,0,?,23µM,0
C[C@H]1C=C(C(=O)N2CCN(Cc3ccc4c(c3)OCO4)CC2)O[C@@H](OCc2ccc(CO)cc2)C1,0,0,0,0,0,0
Cc1cc(N2CCOCC2)nc2ccc(NC(=S)NCCN(C)C)cc12,0,0,0,0,0,0
CCC(CC)C(=O)N(C)c1c(C)nc2c(OCC(=O)N(C)C)cccn12,0,0,0,0,0,0
Cc1cc(C)n(CCc2nc3c4ccccc4nc(N4CCN(c5ccccc5)CC4)n3n2)n1,0,0,0,2.91µM,3.26µM,0
CC(C)(C)Cc1c(-c2ccccc2)nc2ccc(Cl)cn12,0,0,?,23µM,23µM,0
COc1ccc2cc(/C=N/NC(=O)CN(c3ccccc3C)S(=O)(=O)c3ccccc3)c(Cl)nc2c1,0,-,0,2.9µM,6.5µM,0
Cc1cc(C)cc(NC(=O)Cn2c(=O)n(Cc3ccc4c(c3)OCO4)c(=O)c3oc4ccccc4c32)c1,-,-,0,?,?,0
CC(=O)c1cc(F)c(N2CCN(C(=O)COc3ccccc3F)CC2)cc1C,0,0,0,21µM,16µM,0
CCOc1ccc(S(=O)(=O)Nc2cc3c(C(=O)OCc4ccccc4)c(C)oc3c3ccccc23)cc1,0,0,0,12µM,29µM,0
Cc1cnc(NC(=O)CSc2ncc(-c3ccccc3)n2Cc2ccco2)s1,0,?,?,18µM,?,0
C[C@@H]1CN([C@H](C)CO)C(=O)c2cccc(NS(=O)(=O)c3cccs3)c2O[C@H]1CN(C)Cc1ccccc1,0,0,?,12µM,12µM,0
CC1=Nc2ccccc2/C1=C/c1ccc(N(C)C)cc1,-,-,?,0,17.8µM,0
Cn1c(=O)n(CCOc2ccc(Cl)cc2Cl)c2ccccc21,0,0,0,0,0,0
Cc1oc(-c2cccs2)nc1CN1CCC(CO)(CCOc2ccccc2)CC1,0,0,0,?,?,0
CCOC(=O)C1=C(CSc2nc(-c3ccccc3)ccc2C#N)OC(N)=C(C#N)C1c1ccc(OC)cc1 (stereo not given),0,0,0,8.2µM,9.2µM,0
CCOC(=O)C1=C(N)OC2=C(C(=O)CC(C)(C)C2)C1c1ccco1 (stereo not given),0,0,0,0,0,0
CCC(=O)N1CCc2cc(S(=O)(=O)CCC(=O)N3CCN(c4ccc(C(C)=O)cc4)CC3)ccc21,0,0,?,18µM,7.3µM,0
CCOC(=O)C1(Cc2ccccc2)NC(c2ccccc2F)C2C(=O)N(CC)C(=O)C21 (stereo not given),?,0,0,23µM,7.3µM,0
N#Cc1ccccc1Cn1cc(/C=N/Nc2ccc([N+](=O)[O-])cn2)c2ccccc21,0,-,0,?,23µM,0

# Bioassay records: PubChem, National Center for Advancing Translational Sciences (NCATS)
